Reference: PubChem BioAssay AID504594 (Broad Institute, 2011)
Among all 2,000 compounds or so, fewer than 10 were called active.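 How the source made its calls: active means growth inhibition of at least 75% in every replicate, which also brings the mean inhibition to 75% or more; inconclusive means mean inhibition 75% or more but some replicate under 75%; inactive means the rest.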 Only a sample is shown.

Assay: reduced viability of yeast carrying PfHsp90 – S. cerevisiae, BacTiter-Glo luminescence, antimalarial PfHsp90 inhibitor project, primary screen (AID 504594);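 further: 0% = DMSO neutral control wells and 100% = 20 µM radicicol control wells; higher value means stronger growth inhibition because the sign is flipped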
Conditions: S. cerevisiae expressing PfHsp90, BacTiter-Glo growth, 48 h; at 9.4 µM; stronger effect = higher value

Structure (SMILES)	growth inhibition
CC(=O)O[C@H]1C(=O)[C@@]2(C)[C@H]([C@H](OC(=O)c3ccccc3)[C@]3(O)C[C@H](OC(=O)[C@H](O)C(NC(=O)c4ccccc4)c4ccccc4)C(C)=C1C3(C)C)[C@]1(OC(C)=O)CO[C@@H]1C[C@@H]2O (some centres undefined)	4.3% (inactive)
CS(=O)c1ccccc1O (centres undefined)	14.9% (inactive)
COc1ccc(C(=O)CCN2CCc3cc(OC)c(OC)cc3C2)cc1	4.16% (inactive)
COc1ccc(CCNC(=O)CC(c2ccccc2)c2cccc(C)c2O)cc1OC (centres undefined)	-1.09% (inactive)
CCCCOn1c(C)c(C(C)=O)c2c3no[n+]([O-])c3ccc21	-14.4% (inactive)
COc1ccc(C(=O)Nc2ncc3c(n2)CC(C)CC3=O)cc1 (centres undefined)	-12.5% (inactive)
O=C1C(=O)N2C(=C1C(=O)N1CCCCCC1)c1ccccc1CC21CCCC1	-4.5% (inactive)
COc1ccc(-c2cc(=O)oc3cc(OC(C)C(=O)O)ccc23)cc1 (centres undefined)	-0.213% (inactive)
COc1ccc(CCN2C(=O)CSC2c2ccc(OC)c(OC)c2)cc1OC (centres undefined)	2.57% (inactive)
O=C(NCCNc1ccc(Cl)cc1[N+](=O)[O-])c1cccnc1	1.09% (inactive)
CC1CCN(C(=O)Oc2ccccc2)CC1	5.73% (inactive)
Cc1ccccc1NC(=O)NCCc1c[nH]c2ccccc12	17.7% (inactive)
CC1(C)Oc2ccc(C#N)cc2[C@@H](N2CCCC2=O)[C@@H]1O	7.78% (inactive)
Cn1c(Oc2ccc3c(c2)OCO3)nc2c1c(=O)n(Cc1ccccc1)c(=O)n2C	5.1% (inactive)
Cc1ccc2c(c1)C1OCCC1C1N2C(=O)C2C(C(=O)O)C3C=CC21O3 (centres undefined)	-2.86% (inactive)
Cc1ccccc1-c1nn(-c2ccc(F)cc2F)cc1CNCCN(C)C	-12.6% (inactive)
Cc1ccc(C2=NOC(=O)/C2=C\C=C\c2ccccc2)cc1	14.3% (inactive)
O=C(/C=C/c1ccc(F)cc1)NC(=S)N1CCCCC1c1cccnc1 (centres undefined)	4.68% (inactive)
O=C(c1cc2cc(Br)ccc2o1)N1CCCCC1	5.37% (inactive)
CC1(c2ccccc2)CC(C)(C)N2C(=O)C(=O)c3cccc1c32 (centres undefined)	-3.23% (inactive)
CC1(C)CC(C(CC(=O)O)c2ccccc2)CCO1 (centres undefined)	-0.107% (inactive)
COc1cccc(C2CCCN2Cc2nc(CCC(C)C)no2)c1 (centres undefined)	11.4% (inactive)
COC(=O)[C@@H](N)CS	-1.65% (inactive)
Cn1cnc2c1c(=O)n(CC(O)CO)c(=O)n2C (centres undefined)	-5.12% (inactive)

Structure (SMILES)	growth inhibition
Cc1ccc(Nc2ncccc2C(=O)O)cc1C	-4.41% (inactive)
Cc1ccc2nc(N=C(N)N)nc(C)c2c1	-4.91% (inactive)
CCOC(=O)n1c(=O)oc2ccccc21	-13.3% (inactive)
CCN1CCN(C(=S)c2ccc(OC)cc2)CC1	-1.26% (inactive)
COc1ccc2[nH]c3c(c2c1)CCn1c-3nc2ccccc2c1=O	0.118% (inactive)
CCNC(=S)N1CCN(CCN2C(=O)c3cccc4cccc(c34)C2=O)CC1	2.01% (inactive)
CCN(CC)CCN1C(=O)C(=O)/C(=C(/O)c2c(C)[nH]c(C(=O)OC)c2C)C1c1cccnc1 (centres undefined)	-4.71% (inactive)
CC1(C)CC(=O)c2cnc(NC(=O)C3CCCC3)nc2C1	0.802% (inactive)
COc1c2c(nc3occc13)C(CC=C(C)C)(OC)C(O)CC2 (centres undefined)	3.58% (inactive)
Cc1ccc(C2CC(c3cccs3)=NN2C(=O)c2ccco2)o1 (centres undefined)	6.03% (inactive)
COc1ccc(-c2[nH]ncc2C=O)cc1OC	7.91% (inactive)
CC(C)CCc1noc(CN2CCC(CCN3CCCC3=O)CC2)n1	4.25% (inactive)
CCn1c(SCC(=O)c2ccccc2)nc2ccccc2c1=O	-10.3% (inactive)
CC(C)NC(=O)C1(c2ccccc2)CCOCC1	-8.01% (inactive)
Cc1ccc(P(=O)(CSC(=N)N)c2ccc(C)cc2)cc1	-1.66% (inactive)
CCOC(=O)C1(Cc2cccc(Cl)c2)CCCN(C2CCN(C(C)=O)CC2)C1 (centres undefined)	-10.8% (inactive)
Cc1ccc(S(=O)(=O)Oc2ccccc2/C=N/N=C(N)N)cc1	9.9% (inactive)
O=C1NCC2=C1C(c1ccccc1)Nc1ccccc1N2 (centres undefined)	6.48% (inactive)
Cc1cccc2c1CC(C)(C)N/C2=C\C(N)=O	1.18% (inactive)
O=C(O)c1ccc(OCCn2ccnc2)cc1	-4.4% (inactive)
Cn1nc(-c2ccccn2)nc2c(=O)n(C)c(=O)nc1-2	-12.4% (inactive)
COc1ccc(C=NCC2COc3ccccc3O2)cc1OC (centres undefined)	13.6% (inactive)
COc1ccc(CNC(=O)N[C@H](C(=O)O)C(C)C)cc1OC	-0.856% (inactive)
COC(=O)c1cc(-c2ccc(OC)c(OC)c2)on1	-8.12% (inactive)

Structure (SMILES)	growth inhibition
CC(C)N(Cc1nccn1C)C(=O)CC1C(=O)NCCN1Cc1ccccc1C(F)(F)F (centres undefined)	-0.671% (inactive)
N#Cc1cc2c([nH]c1=O)CCCC2	8.49% (inactive)
CC(C)CCNC(=O)[C@H](CC(C)C)NC(=O)[C@H]1O[C@@H]1C(=O)O	-0.406% (inactive)
CCc1cc2c(=O)c(-c3ccc4c(c3)OCCO4)coc2c(CN2CCCCC2C)c1O (centres undefined)	-11.5% (inactive)
O=c1ccc2c(o1)/C(=C/C=C(Cl)Cl)CCC2	-2.29% (inactive)
Cc1csc(CCc2nc(C)cs2)n1	0.825% (inactive)
CC(C)c1ccc2[nH]c3c(c2c1)CCCC3=O	0.593% (inactive)
CC(=O)N1CCn2c3c(c4cc(C)ccc42)CCCC31 (centres undefined)	-11.1% (inactive)
NC(N)=NC(N)=Nc1ccc2ccccc2c1	-11.6% (inactive)
Cc1ccc(CSCC(=O)N2CCCC2)cc1	-5.17% (inactive)
Cn1c(=O)[nH]c2nnc(-c3ccc(Cl)c(Cl)c3)nc2c1=O	1.34% (inactive)
COc1ccc2[nH]c(=O)c(CNC3CCCCC3)cc2c1	-29% (inactive)
O=C(O)C[C@@H](O)C(=O)O	-8.31% (inactive)
CC(=O)N1CCN(c2ccc(OC[C@H]3CO[C@](Cn4ccnc4)(c4ccc(Cl)cc4Cl)O3)cc2)CC1	94.4% (active)
COc1c2occc2c(OC)c2c(=O)cc(C(F)(F)C(F)(F)F)oc12	-5.37% (inactive)
O=C(O)c1ccccc1C(=O)OCCCCOC(=O)c1ccccc1C(=O)O	-3.9% (inactive)
O=c1cc(-c2ccccc2)oc2cc(OCc3ccccc3)cc(O)c12	2.87% (inactive)
COc1ccccc1C(=O)N=C1NC(=O)CC2C(=O)NCCN12 (centres undefined)	2.95% (inactive)
COc1ccc(CNC(=O)C2CCCN2C)cc1OC (centres undefined)	-16.4% (inactive)
COc1ccc(-n2cc(CNCc3cccnc3)c(-c3cccc(F)c3)n2)cc1	-18.3% (inactive)
CC(=O)c1c(C)[nH]c(C(=O)OCc2ccccc2)c1C	-16% (inactive)
O=C(NCCc1cccc(F)c1)[C@@H]1CSC2c3ccccc3C(=O)N21 (some centres undefined)	3.04% (inactive)
O=C(CN1CC[n+]2c(-c3cccs3)csc21)c1ccc(Br)cc1	-7.32% (inactive)
CC1(C)Cc2ccccc2C(C(Cc2ccccc2)C(N)=O)=N1 (centres undefined)	-4.58% (inactive)

Structure (SMILES)	growth inhibition
O=C(CN1CCN(Cc2ccccc2)CC1)N1CCCc2c1c(=O)oc1ccc(O)cc21	-7.45% (inactive)
COc1ccc(CCn2c(C)cc3c(c2=O)C(c2ccncc2)C(C#N)=C(N)O3)cc1OC (centres undefined)	-3.67% (inactive)
Cc1cc(Cl)cc2c1NC(=O)[C@]21[C@@H]2C(=O)N(Cc3ccccc3)C(=O)[C@@H]2[C@@H]2CCCN21	6.75% (inactive)
COC(=O)c1cc(OC)c(OC)cc1NC(=O)CN1C(=O)c2ccccc2C1=O	-14.3% (inactive)
Cc1ccc(C(=O)Nc2ccc(O)cc2C(=O)O)cc1C	4.07% (inactive)
COc1ccccc1C1(CC(=O)N2CCCCC2)CCOC(C(C)C)C1 (centres undefined)	14.4% (inactive)
CCOC(=O)C1=C(N)Oc2c(oc(CO)cc2=O)C1c1ccc(F)c(F)c1 (centres undefined)	-16.3% (inactive)
O=C(NCc1ccco1)/C(=C\C=C\c1ccccc1)NC(=O)c1ccccc1Br	-0.463% (inactive)
CCOCCCNCc1cn(-c2ccc(F)cc2F)nc1-c1ccccc1C	5.3% (inactive)
Cc1ccc(OCCCCn2ccnc2C)c(C)c1	-3.77% (inactive)
COc1ccc2cc(C(=O)Nc3ccc(S(N)(=O)=O)cc3)sc(=O)c2c1OC	5.36% (inactive)
Cc1cc(=O)oc2cc(OC(C)C(=O)NCC3CCCO3)ccc12 (centres undefined)	-2.4% (inactive)
CCOC(=O)N1CCc2[nH]c3ccc(C)cc3c2C1	-0.0125% (inactive)
C[C@H](NC(=O)C1(c2ccccc2)CCN(C(=O)[C@H]2CSCN2C(=O)OC(C)(C)C)CC1)C(=O)O	-9.59% (inactive)
CC(=O)N1CCN(c2ccc(NC(=O)/C=C/c3ccccc3)cc2)CC1	10.6% (inactive)
O=C1CC(c2ccc(F)cc2)Cc2nc(NCC3CCCO3)ncc21 (centres undefined)	6.43% (inactive)
COc1cccc(CC(=O)NCC2COc3ccccc3O2)c1OC (centres undefined)	12.9% (inactive)
Cc1ccc2nc3c(cc(C(=O)NCC4CCCO4)c(=N)n3CCCOC(C)C)c(=O)n2c1 (centres undefined)	4.47% (inactive)
COc1cccc(C2CC(=O)C3=C(C2)Nc2ccccc2N(C(=O)CCC(=O)O)C3c2ccc(F)cc2)c1 (centres undefined)	3.39% (inactive)
Cc1ccccc1OCC(O)CN1CCN(C)CC1 (centres undefined)	2.9% (inactive)
O=C1OC(=O)C2C1[C@@H]1CC[C@H]2O1 (some centres undefined)	-14% (inactive)
CCOC(=O)N1c2ccccc2C=CC1OCC (centres undefined)	-5.21% (inactive)
